# Screening results deposited in PubChem by National Center for Advancing Translational Sciences (NCATS).
# Sm TGR inh: blocks Schistosoma mansoni thioredoxin glutathione reductase; purified TGR, DTNB reduction, TNB absorbance 405 nm; AID 485364; Potency, µM (highest dose often 114 µM), for the others: at the top dose activity change, negative = inhibition, actives largely listed as inhibitors; Q962Y6; 360,000 tested, 3% active; active = well fitted inhibition curve with a large enough effect; inconclusive = small, poorly fitted or top-dose-only effect; inactive = no such curve, though single readings can be large or run the other way; also: potency is read from the fitted curve at half-maximal effect; % is scaled to controls: 0 for no effect and ±100 for the full control effect; nearly all actives have a fitted effect of over 60% in size
#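 Kinetic colorimetric format: TGR-catalysed, NADPH-driven DTNB reduction monitored via TNB absorbance. Enzyme dispensed at 20 nM; compound exposure 15 min at room temperature before reaction start.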
# FMDV antiviral: blocks foot and mouth disease virus; FMDV antiviral cell-based qHTS; Potency, µM (titrated, usually from 57.9 µM), for the others: at the highest dose activity change, negative = inhibition, usual class: inhibitors; 410,000 tested, 1.2% active; AID 1159524; calls by dose curve; tested in HEK293T cells; also: read-out not given here; potency is read from the fitted curve at half-maximal effect; % is scaled to controls: 0 for no effect and ±100 for the full control effect; nearly all actives have a fitted effect of over 45% in size
# Shiga inhibitor: inhibitors of Shiga toxin in Vero cells | Vero cells, Shiga toxin protein synthesis inhibition reporter | inhibition, % at 38.7 µM | 290,000 tested, 9.2% active | AID 2315; in the data active = inhibition mostly above about 28%, no sharp cut-off; inactive = mostly below about 43%; also: 0% is about no effect
# CHX counter: counter-screen hit for Shiga toxin inhibitors, cycloheximide; cell reporter, cycloheximide protein synthesis inhibition counterscreen; max response, %; 300,000 tested, 12% active; AID 2314; in the data active = max response mostly above about 13%, no sharp cut-off; inactive = mostly below about 14%; also: read at 38.3 µM for the half of the compounds with a filed dose; 0% is about no effect
# An asterisk follows results filed as active; ? = inconclusive; / = no result shown; + = active, no number; ! = not confirmed by another sample. Compounds with a hit are over-represented: about 12% of the library has one in this group of screens.
SMILES,Sm TGR inh,FMDV antiviral,Shiga inhibitor,CHX counter
O=C(CSc1nccn1-c1ccc(Cl)cc1)Nc1cccc2ccccc12,-110%,-17%,/,/
COc1cc2nc(SCC(=O)Nc3ccccc3C)n3nc(CCn4c(C)nc5ccccc54)nc3c2cc1OC,-14%,-14%,/,/
CCN1C(=O)C(CC(=O)Nc2ccc(F)cc2)N(Cc2cccs2)C1=S (stereo not given),/,19%,3,-6
Cc1cccc(N2CCN(C(=O)c3cc4ccccc4oc3=O)CC2)c1C,-32%,23%,17,20*
COc1ccc(CNC(=O)CCC(=O)N2CC3CCCN3c3ccccc32)cc1 (stereo not given),2%,8%,/,/
Cc1ccc(Cl)cc1N1CCN(C(=O)c2c(C)oc3ncnc(N4CCCCC4)c23)CC1,11%,0%,/,/
CNC(=O)NC(=O)C(NC1CCCc2ccccc21)c1ccccc1 (stereo not given),-26%,16%,-3,2
COc1cccc2cc(-c3nc4ccccc4o3)c(=O)oc12,5%,10%,106*,45*
CCOc1ccccc1OCC(=O)NC1CCCCC1,-3%,-2%,4,9
Cc1cc(OC(=O)c2ccc(Cl)cc2Cl)nc(C)n1,56µM*,7%,1,-1
COc1cc(Cl)ccc1OCc1cc(C(=O)N2CCC(N(C)C)C2)no1 (stereo not given),-2%,-9%,2,11
CCN1C/C(=C/c2cccc([N+](=O)[O-])c2)C(=O)/C(=C/c2cccc([N+](=O)[O-])c2)C1,-29%,3.5µM*,1,-7
Cn1c(SCc2ccccn2)nnc1-c1ccncc1,-2%,4%,2,30
Nc1c(C(=O)Nc2ccccc2Cl)c2ccccn2c1C(=O)c1ccccc1,8%,-10%,/,/
O=C(NC1CCCCCCC1)NC1CCCCC1,-10%,0%,23,26*
CN(Cc1ccsc1)C(=O)CCc1nnc(CCCc2ccccc2)o1,-19%,63%,124*,47*
C=CCNC(=O)CCc1nnc(C2(c3ccc(Cl)cc3)CCC2)o1,/,48%,85*,55*
CN1CCN(C(c2ccc(Cl)cc2)c2cc(Cl)c3cccnc3c2O)CC1 (stereo not given),0.35µM*,-3%,5,3
Cc1cc(C)n(C(=O)c2c([N+](=O)[O-])cnn2C)n1,1%,-13%,-7,-2
COc1ccc(-n2nc3ccc(NC(=O)c4ccc(-c5cc(Cl)ccc5Cl)o4)cc3n2)cc1,-25%,8%,/,/
Cc1ccc(Nc2nc(C)cc(C)n2)c(Br)c1,0%,23%,79,13
Cc1nc2cc(NCc3nc4ccccc4n3Cc3ccccc3)ccc2n1C,8%,-30%,44*,27*
COc1cccc(C(=O)Nc2nc3nc(C)c(Cc4ccccc4)c(=O)n3[nH]2)c1,1%,-4%,/,/
CCN1C(=O)/C(=C2/C=Cc3ccccc3N2C)OC1=S,3%,28%,44,37*
CCOC(=O)c1nn(-c2ccc(C)c(C)c2)cc1O,-17%,32%,94*,42*
SMILES,Sm TGR inh,FMDV antiviral,Shiga inhibitor,CHX counter
C(=N\n1cnc2ccccc21)/c1cccnc1,5%,47%,58,19*
O=C(NN=Cc1ccc2c(c1)OCO2)c1ccccc1,/,1%,/,/
CCCN(CCC)c1ccc(/C=C/c2ccc3cc(OCC)ccc3n2)cc1,?,0%,71*,34*
Cc1nc2c(-c3ccc(F)cc3)c(C)nn2c(C)c1CCC(=O)NCc1cccc(Cl)c1,12%,0%,/,/
O=C(NC(=S)NCc1ccccc1)c1ccc(Br)o1,-19%,/,27,12
O=C(C1=C[C@H](c2ccccc2)C[C@H](OCc2ccc(CO)cc2)O1)N1CCCCCCC1,1%,/,20,-1
CCOC(=O)c1ccc(Nc2ccc([N+](=O)[O-])cn2)cc1,-1%,12%,+,31*
Cc1ccc(-c2onc(C)c2C)cc1S(=O)(=O)Nc1ccc(Cl)cn1,5%,61%,/,/
Cc1cccc(CC2C(=O)Nc3ccccc32)c1 (stereo not given),41%,-4%,/,/
CC(=O)N1CCc2c(sc3c2c(=O)n(-c2ccccc2)c(=O)n3CC(=O)Nc2ccccc2C)C1,-4%,8%,/,/
O=C(/C(C=Nc1cc2c(oc1=O)CCCC2=O)=C(\O)c1ccccc1)c1ccccc1,/,17%,125*,40*
COc1cc(CN2CCCC(CO)(Cc3cccc(Cl)c3)C2)cc(OC)c1O (stereo not given),28µM*,-6%,-6,0
CCC(=O)Nc1ccc(C)cc1-c1nc2ccccc2n(CC(=O)c2ccc(C)cc2)c1=O,-2%,-22%,/,/
O=C(CSc1nc2ccccc2c(=O)n1-c1ccc(F)cc1F)Nc1ccc2c(c1)CCC2,9%,-14%,80*,59*
O=C(O)Cc1sc(Nc2ccccc2Cl)nc1-c1ccccc1,-7%,32%,/,/
Cc1ccc(-n2ncc3c(NCCCN4CCOCC4)ncnc32)cc1C,43%,-7%,/,/
Cc1nc(SCc2ccccc2)nc2c1CCC2,/,42%,85*,58*
COc1ccc(N2C(=O)CC(Sc3ncccc3C(=O)O)C2=O)cc1 (stereo not given),?,/,-11,-3
O=C(OCC(=O)N1CCOCC1)c1ccccc1Br,-1%,26%,47*,39*
CCCCN(CC)C(=S)Nc1ccc2nc(N3CCN(C)CC3)cc(C)c2c1,3%,0%,28,28*
O=C(Nc1cccnc1)c1ccc(N2CCOCC2)c([N+](=O)[O-])c1,-13%,2%,-2,1
CCCCCCNC(=O)c1ccc(Br)o1,-23%,20%,+!,33*!
CCOC(=O)CSC1=NN2CCS(=O)(=O)N=C2S1,10µM*,-11%,-8,1
CC1CCN(S(=O)(=O)c2ccc3[nH]cc(C(=O)NCc4ccc(F)cc4)c(=O)c3c2)CC1,6%,-9%,/,/
CC(=O)c1ccc(N2CCN(C(=O)NCc3noc4ccc(C)cc34)CC2)cc1,2%,-11%,/,/
SMILES,Sm TGR inh,FMDV antiviral,Shiga inhibitor,CHX counter
O=c1c(-c2ccccc2)nc2cnc(N3CCNCC3)nc2n1Cc1cccs1,/,-12%,/,/
O=C1NC(=O)N(Cc2ccccc2)C(=O)/C1=C/C=C/c1ccco1,6.3µM*,13µM*,20,6
Cc1cc2cc(CNC(=O)Nc3ccccc3)ccc2[nH]1,-15%,56%,95*,28*
CC(C)CCn1cnc2c(sc3nc4c(cc32)CSC(C)(C)C4)c1=O,1%,-3%,43*,38*
COc1ccc(OCC(=O)N/N=C(\CCC(=O)O)c2cccs2)cc1,-1%,16%,-2,-2
Cn1c(O)c(/C=C2\C=c3ccccc3=NC2=O)c(=O)n(C)c1=O,35µM*,-14%,-2,-1
O=C1NC(=S)S/C1=C\c1ccc(SCc2ccco2)o1,1.3µM*,-24%,18,2
CCOC(=O)CSc1nc(C)c2ccc(C)cc2n1,-32%,35%,44,12*
